{"source": "paper PMC4336329", "about": "(PLoS ONE, 2015)", "note": "Out of some 310,000 compounds screened, about 14,000 (4.5%) showed an effect of 50% or more. Effects have a minus sign here. What follows is part of a selection rich in strong results, with near analogues and random picks from the rest.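 Also: peak tail current of the secondary pulse compared with the same well before compound.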"}
{"molecular_target": "human ether-à-go-go-related gene (hERG) potassium channel (human, UniProt Q12809)", "sequence (Q12809 whole entry, looked up)": "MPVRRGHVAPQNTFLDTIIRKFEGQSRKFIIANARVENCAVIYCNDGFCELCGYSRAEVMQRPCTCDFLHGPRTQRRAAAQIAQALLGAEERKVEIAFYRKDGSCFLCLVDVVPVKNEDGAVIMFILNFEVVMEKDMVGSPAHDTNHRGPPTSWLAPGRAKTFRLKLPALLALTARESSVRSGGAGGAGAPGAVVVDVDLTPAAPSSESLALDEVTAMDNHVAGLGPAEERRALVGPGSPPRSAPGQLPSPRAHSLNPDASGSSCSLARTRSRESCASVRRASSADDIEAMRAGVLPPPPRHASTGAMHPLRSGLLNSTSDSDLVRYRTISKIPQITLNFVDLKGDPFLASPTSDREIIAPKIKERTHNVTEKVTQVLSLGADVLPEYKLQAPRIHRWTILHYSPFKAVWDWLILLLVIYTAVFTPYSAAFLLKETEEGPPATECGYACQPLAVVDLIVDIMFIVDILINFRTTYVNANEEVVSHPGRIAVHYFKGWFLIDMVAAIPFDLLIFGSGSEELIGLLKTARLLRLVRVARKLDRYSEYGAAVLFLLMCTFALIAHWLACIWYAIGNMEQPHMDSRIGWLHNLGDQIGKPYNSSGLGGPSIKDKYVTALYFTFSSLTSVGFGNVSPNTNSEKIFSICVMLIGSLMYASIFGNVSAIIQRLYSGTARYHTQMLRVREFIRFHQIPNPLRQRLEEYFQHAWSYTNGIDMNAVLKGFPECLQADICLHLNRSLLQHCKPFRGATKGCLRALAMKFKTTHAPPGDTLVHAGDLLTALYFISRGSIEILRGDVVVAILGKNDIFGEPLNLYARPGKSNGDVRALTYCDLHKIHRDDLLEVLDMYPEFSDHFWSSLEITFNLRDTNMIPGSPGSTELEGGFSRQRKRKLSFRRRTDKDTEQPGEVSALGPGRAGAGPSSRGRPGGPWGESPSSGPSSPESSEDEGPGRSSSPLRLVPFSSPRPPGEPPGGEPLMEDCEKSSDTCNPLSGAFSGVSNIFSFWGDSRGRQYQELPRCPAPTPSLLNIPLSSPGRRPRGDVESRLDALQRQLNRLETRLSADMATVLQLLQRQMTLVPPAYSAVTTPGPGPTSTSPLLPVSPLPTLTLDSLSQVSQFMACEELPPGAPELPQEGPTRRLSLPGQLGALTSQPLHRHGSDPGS", "experiment": "primary screen, population patch clamp on CHO cells stably expressing hERG; higher = less effect of the substance", "units": {"hERG current change (%, negative = inhibition) at 10uM": "%"}}
{"smiles": "CCc1ccc(-c2cc(C(=O)O)c3ccccc3n2)s1", "hERG current change (%, negative = inhibition) at 10uM": 16.9}
{"smiles": "Cc1cc(=O)oc2c(C)c(OCC(=O)N3CCN(C(=O)C4COc5ccccc5O4)CC3)ccc12", "note": "(stereo not drawn)", "hERG current change (%, negative = inhibition) at 10uM": -50.4}
{"smiles": "COc1ccc(CN2CCN(C(=O)CCC(=O)Nc3nnc(CC(C)C)s3)CC2)cc1F", "hERG current change (%, negative = inhibition) at 10uM": -17.9}
{"smiles": "Cc1cc(C=C2C(=O)N(C)C(=O)N(C)C2=O)c(C)n1-c1ccccc1", "hERG current change (%, negative = inhibition) at 10uM": 17.5}
{"smiles": "c1ccc(-c2nc(NCC3CCCO3)c3ccccc3n2)nc1", "note": "(stereo not drawn)", "hERG current change (%, negative = inhibition) at 10uM": -23.3}
{"smiles": "CCc1sc(C(=O)Nc2cc(S(=O)(=O)N3CCOCC3)ccc2OC)cc1C", "hERG current change (%, negative = inhibition) at 10uM": 7.24}
{"smiles": "Cc1ccccc1C(=O)NCCN1CCOCC1.Cl", "hERG current change (%, negative = inhibition) at 10uM": 6.78}
{"smiles": "COc1ccc(N2CC(C(=O)N3CCC(c4nc5ccccc5[nH]4)CC3)CC2=O)cc1", "note": "(stereo not drawn)", "hERG current change (%, negative = inhibition) at 10uM": -19.3}
{"smiles": "O=C(CCC(=O)Nc1ccccc1)N/N=C/C=C/c1ccccc1", "hERG current change (%, negative = inhibition) at 10uM": 32.1}
{"smiles": "COc1ccccc1NC(=O)C1CCCN(c2ncnc3c2nc2n3CCCCC2)C1", "note": "(stereo not drawn)", "hERG current change (%, negative = inhibition) at 10uM": -45.5}
{"smiles": "CCCc1cc(=O)n2nc(N3CCC(C(=O)NCc4ccc(C)o4)CC3)sc2n1", "hERG current change (%, negative = inhibition) at 10uM": -61.6}
{"smiles": "O=C(c1ccco1)N1CCN(c2cc(N3CCOCC3)c(F)cc2[N+](=O)[O-])CC1", "hERG current change (%, negative = inhibition) at 10uM": -49.6}
{"smiles": "COc1cccc(OCc2cc(C(=O)N3CCN(C(=O)c4ccco4)CC3)no2)c1", "hERG current change (%, negative = inhibition) at 10uM": -51.7}
{"smiles": "C=CCn1c(=O)c2c(nc3n2CCCN3CCc2ccc(OC)c(OC)c2)n(C)c1=O", "hERG current change (%, negative = inhibition) at 10uM": -79.6}
{"smiles": "Clc1ccc(Nc2ccc(-n3ccnc3)nn2)cc1Cl", "hERG current change (%, negative = inhibition) at 10uM": -9.9}
{"smiles": "Cc1ccc(OCc2ccc(C(=O)N3CCOCC3)cc2)cc1C", "hERG current change (%, negative = inhibition) at 10uM": -12.7}
{"smiles": "CCc1ccc(N2CC(C(=O)N3CCN(c4ccccn4)CC3)CC2=O)cc1", "note": "(stereo not drawn)", "hERG current change (%, negative = inhibition) at 10uM": -24.3}
{"smiles": "Cc1oc(-c2cccc(Cl)c2)nc1CN1CCC(C(=O)NCCCN2CC(C)CC(C)C2)CC1", "note": "(stereo not drawn)", "hERG current change (%, negative = inhibition) at 10uM": -21.4}
{"smiles": "CC1(C)CC(=O)c2cc(C(=O)NCc3ccco3)c(=O)n(-c3ccccc3)c2C1", "hERG current change (%, negative = inhibition) at 10uM": -19.7}
{"smiles": "CCOC(=O)Nc1ccc(C(=O)/C=C/c2ccccc2)cc1", "hERG current change (%, negative = inhibition) at 10uM": -7.78}
{"smiles": "CCOC(=O)N1CCN(C(=O)C2CCN(c3ncnc4c3sc3cccc(F)c34)CC2)CC1", "hERG current change (%, negative = inhibition) at 10uM": -59.9}
{"smiles": "CC(/C=N/NC(=O)CN1CCN(Cc2ccc(Cl)cc2)CC1)=C\\c1ccco1", "hERG current change (%, negative = inhibition) at 10uM": -69.2}
{"smiles": "Cc1c(C(N)=O)sc(N)c1C(=O)OC(C)C", "hERG current change (%, negative = inhibition) at 10uM": 9.72}
{"smiles": "Cc1ccc2nsnc2c1NC(=O)c1ccc([N+](=O)[O-])o1", "hERG current change (%, negative = inhibition) at 10uM": 13.1}
{"smiles": "Cc1ccc(NC(=O)C(c2ccccc2)N2CCN(C(=O)c3ccco3)CC2)cc1Cl", "note": "(stereo not drawn)", "hERG current change (%, negative = inhibition) at 10uM": -21.3}
{"smiles": "Cc1cc(CNC(=O)c2cccc([N+](=O)[O-])c2C)c2ccccc2n1", "hERG current change (%, negative = inhibition) at 10uM": -53}
{"smiles": "CSc1nsc(SC)c1NC(=O)N1CCCCC1", "hERG current change (%, negative = inhibition) at 10uM": 2.74}
{"smiles": "CCc1cc(=O)oc2cc(C)cc(OCc3nn[nH]n3)c12", "hERG current change (%, negative = inhibition) at 10uM": -5.99}
{"smiles": "O=C(CN1C(=O)C2CCCCC2C1=O)Nc1nc(-c2ccc(F)cc2)cs1", "note": "(stereo not drawn)", "hERG current change (%, negative = inhibition) at 10uM": 5.21}
{"smiles": "COc1cccc(CN2CC(C(=O)NCCc3ccc(C)s3)CCC2=O)c1", "note": "(stereo not drawn)", "hERG current change (%, negative = inhibition) at 10uM": -26.5}
{"smiles": "CS(=O)(=O)N(CC(=O)NCc1ccncc1)C1CCCCC1", "hERG current change (%, negative = inhibition) at 10uM": 1.91}
{"smiles": "CCCS(=O)(=O)N1CCCC(C(=O)NCCN2CCOCC2)C1", "note": "(stereo not drawn)", "hERG current change (%, negative = inhibition) at 10uM": 13.7}
{"smiles": "Cc1cccc(-c2ncc(CN3CCCC(CO)(Cc4ccccc4C)C3)cn2)c1", "note": "(stereo not drawn)", "hERG current change (%, negative = inhibition) at 10uM": -11.4}
{"smiles": "O=C(O)CCC(=O)Nc1cc(C(F)(F)F)cc(C(F)(F)F)c1", "hERG current change (%, negative = inhibition) at 10uM": 15.1}
{"smiles": "Cc1nn(Cc2c(Cl)cccc2Cl)c(C)c1NC(=O)CCCn1nc([N+](=O)[O-])c(Cl)c1C", "hERG current change (%, negative = inhibition) at 10uM": -19.6}
{"smiles": "Cc1occc1C(=O)NC1CCCN(Cc2ccc(Cl)cc2)C1", "note": "(stereo not drawn)", "hERG current change (%, negative = inhibition) at 10uM": -38.4}
{"smiles": "O=C(CSc1ncnc2c1cnn2-c1ccc(Cl)cc1)NCc1ccc2c(c1)OCO2", "hERG current change (%, negative = inhibition) at 10uM": 13.7}
{"smiles": "Cc1ccc2c(C)c(C(=O)N3CCN(Cc4ccccn4)CC3)oc2c1C", "hERG current change (%, negative = inhibition) at 10uM": -23.1}
{"smiles": "CC12CCC(=O)N1C(C(=O)Nc1ccc(SC(F)F)cc1)CS2", "note": "(stereo not drawn)", "hERG current change (%, negative = inhibition) at 10uM": -57.6}
{"smiles": "CN(C)S(=O)(=O)c1ccc(Cl)c(NC(=O)COC(=O)/C=C/c2ccc3ccccc3n2)c1", "hERG current change (%, negative = inhibition) at 10uM": 1.53}
{"smiles": "COc1ccc(CNC(=O)c2cccc(-c3ccc(C)c4ccccc34)n2)cc1", "hERG current change (%, negative = inhibition) at 10uM": -24}
{"smiles": "O=C1N(Cc2cccc(Cl)c2)C[C@@H]2C[C@@H](c3cccc4cccnc34)N3CCC[C@@]123", "hERG current change (%, negative = inhibition) at 10uM": -78}
